# Several values for one entry are separate records, joined by “and”; a condition that tells them apart may be missing. Equal entries are not always repeated. About 2,000 (36%) of roughly 5,500 compounds were called active. About 18% were inconclusive and are not listed. The list shows a part of the results. Unmarked numbers belong to inactive results. Rule as the data show it: active = normalized growth mostly below about 0.91 (no sharp cut-off); inconclusive = no clear call, values can overlap the other calls; inactive = mostly above about 0.92.
# Assay: chemical genetic growth profiling, strain panel (AID 1159580);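 also: tested at 20 µM; growth read once vehicle control cultures reached saturation at 30 °C; 1 = growth at the plate median or of vehicle wells; lower values mean less growth of the strain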
# Details: S. cerevisiae deletion strains, growth OD
structure (smiles),measurement,setting,value
C#C[C@]1(O)CCC2C3CCC4=CC(=O)CC[C@@H]4C3CC[C@@]21CC (some centres undefined),normalized growth,"locus YAL021C, strain ccr4, active compounds read low",0.986
same,normalized growth,"locus YAL026C, strain drs2, active compounds read low",0.972
same,normalized growth,"locus YAL030W, strain snc1, active compounds read low",1
same,normalized growth,"locus YBL061C, strain skt5, active compounds read low",0.987
same,normalized growth,"locus YBR009C, strain hhf1, active compounds read low",0.985
same,normalized growth,"locus YBR021W, strain FUR4, active compounds read low",1
same,normalized growth,"locus YBR023C, strain chs3, active compounds read low",0.983
same,normalized growth,"locus YBR171W, strain sec66, active compounds read low",0.992
same,normalized growth,"locus YBR229C, strain ROT2, active compounds read low",0.984
same,normalized growth,"locus YBR231C, strain swc5, active compounds read low",1.01
same,normalized growth,"locus YBR279W, strain paf1, active compounds read low",0.998
same,normalized growth,"locus YCL011C, strain gbp2, active compounds read low",1
same,normalized growth,"locus YCL016C, strain dcc1, active compounds read low",0.988
same,normalized growth,"locus YCL029C, strain bik1, active compounds read low",0.981
same,normalized growth,"locus YCL061C, strain MRC1, active compounds read low",0.991
same,normalized growth,"locus YCL069W, strain vba3, active compounds read low",0.995
same,normalized growth,"locus YCR088W, strain abp1, active compounds read low",0.999
same,normalized growth,"locus YDL005C, strain med2, active compounds read low",0.987
same,normalized growth,"locus YDL035C, strain GPR1, active compounds read low",0.979
same,normalized growth,"locus YDL040C, strain nat1, active compounds read low",0.99
same,normalized growth,"locus YDL074C, strain BRE1, active compounds read low",1.04
same,normalized growth,"locus YDL101C, strain DUN1, active compounds read low",0.987
same,normalized growth,"locus YDL134C, strain PPH21, active compounds read low",0.974
same,normalized growth,"locus YDL185W, strain tfp1, active compounds read low",0.982
same,normalized growth,"locus YDL192W, strain arf1, active compounds read low",0.986
same,normalized growth,"locus YDR001C, strain nth1, active compounds read low",1
same,normalized growth,"locus YDR069C, strain doa4, active compounds read low",0.979
same,normalized growth,"locus YDR101C, strain arx1, active compounds read low",0.988
same,normalized growth,"locus YDR137W, strain rgp1, active compounds read low",0.82 (active)
same,normalized growth,"locus YDR150W, strain NUM1, active compounds read low",1.01
same,normalized growth,"locus YDR159W, strain sac3, active compounds read low",0.978
same,normalized growth,"locus YDR162C, strain NBP2, active compounds read low",0.997
same,normalized growth,"locus YDR195W, strain ref2",1.05
same,normalized growth,"locus YDR297W, strain sur2, active compounds read low",0.993
same,normalized growth,"locus YDR318W, strain mcm21, active compounds read low",0.976
same,normalized growth,"locus YDR334W, strain swr1, active compounds read low",1.01
same,normalized growth,"locus YDR335W, strain msn5, active compounds read low",1
same,normalized growth,"locus YDR388W, active compounds read low",0.992
same,normalized growth,"locus YDR392W, strain spt3, active compounds read low",0.828
same,normalized growth,"locus YDR502C, strain sam2, active compounds read low",0.984
same,normalized growth,"locus YEL003W, strain gim4, active compounds read low",0.967
same,normalized growth,"locus YEL037C, strain rad23, active compounds read low",0.983
same,normalized growth,"locus YEL061C, strain CIN8 (second series), active compounds read low",1
same,normalized growth,"locus YEL061C, strain CIN8, active compounds read low",1.01
same,normalized growth,"locus YER015W, strain faa2, active compounds read low",1.01
same,normalized growth,"locus YER016W, strain bim1, active compounds read low",0.993
same,normalized growth,"locus YER110C, active compounds read low",0.999
same,normalized growth,"locus YER111C, strain swi4, active compounds read low",0.997
same,normalized growth,"locus YER155C, strain BEM2 (second series), active compounds read low",0.997
same,normalized growth,"locus YER155C, strain BEM2, active compounds read low",0.99
same,normalized growth,"locus YER167W, strain BCK2, active compounds read low",0.991
same,normalized growth,"locus YFR010W, strain ubp6, active compounds read low",0.991
same,normalized growth,"locus YGL078C, strain dbp3, active compounds read low",0.989
same,normalized growth,"locus YGL086W, strain mad1, active compounds read low",1
same,normalized growth,"locus YGL167C, strain pmr1, active compounds read low",0.995
same,normalized growth,"locus YGL173C, strain kem1, active compounds read low",0.979
same,normalized growth,"locus YGL227W, strain vid30, active compounds read low",1.01
same,normalized growth,"locus YGL240W, strain doc1, active compounds read low",0.991
same,normalized growth,"locus YGL248W, strain PDE1, active compounds read low",0.993
same,normalized growth,"locus YGL253W, strain hxk2, active compounds read low",0.995
same,normalized growth,"locus YGR135W, strain pre9, active compounds read low",0.975
same,normalized growth,"locus YGR229C, strain SMI1, active compounds read low",1.01
same,normalized growth,"locus YGR252W, strain gcn5, active compounds read low",1.06
same,normalized growth,"locus YHR013C, strain ard1, active compounds read low",1.01
same,normalized growth,"locus YHR027C, strain rpn1, active compounds read low",1.01
same,normalized growth,"locus YHR030C, strain SLT2, active compounds read low",0.995 and 0.955
same,normalized growth,"locus YHR079C, strain IRE1 (second series), active compounds read low",0.979
same,normalized growth,"locus YHR079C, strain IRE1, active compounds read low",0.955
same,normalized growth,"locus YHR094C, strain hxt1, active compounds read low",1
same,normalized growth,"locus YHR129C, strain ARP1, active compounds read low",0.996
same,normalized growth,"locus YHR142W, strain chs7, active compounds read low",0.997
same,normalized growth,"locus YHR200W, strain rpn10, active compounds read low",0.984
same,normalized growth,"locus YIL066C, strain RNR3, active compounds read low",0.995
same,normalized growth,"locus YIL073C, strain SPO22, active compounds read low",0.944
same,normalized growth,"locus YIL125W, strain kgd1, active compounds read low",0.998
same,normalized growth,"locus YIR030C, strain dcg1, active compounds read low",0.982
same,normalized growth,"locus YJL092W, strain hpr5, active compounds read low",0.998
same,normalized growth,"locus YJL095W, strain BCK1 (second series), active compounds read low",1.01
same,normalized growth,"locus YJL095W, strain BCK1, active compounds read low",0.988 and 0.951
same,normalized growth,"locus YJL115W, strain asf1, active compounds read low",1
same,normalized growth,"locus YJL129C, strain trk1, active compounds read low",0.986
same,normalized growth,"locus YJL134W, strain LCB3, active compounds read low",0.995
same,normalized growth,"locus YJL154C, strain vps35, active compounds read low",0.993
same,normalized growth,"locus YJL164C, strain tpk1, active compounds read low",0.988
same,normalized growth,"locus YJL166W, strain qcr8, active compounds read low",0.991
same,normalized growth,"locus YJL168C, strain set2, active compounds read low",0.99
same,normalized growth,"locus YJL187C, strain SWE1 (second series), active compounds read low",0.988
same,normalized growth,"locus YJL187C, strain SWE1, active compounds read low",0.997
same,normalized growth,"locus YJR043C, strain POL32, active compounds read low",1.01

# Reference: PubChem BioAssay AID1159580 (chemical genetic matrix, 2015)
